Shown is part of a subset that was picked to be rich in hits.
GIRK2 act – Activators of human GIRK2-containing channels; P48051; HEK293 GIRK2/NPY4 cells, thallium flux fluorescence; activation (% efficacy), % for hits at 37.5 µM; 34,000 tested, under 10 active;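 active = primary screen hit, no activity in plain HEK293 cells, and in GIRK2-only cells above 5% efficacy rising with concentration; inactive = the rest, including fluorescent compounds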;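 note: efficacy is normalized control-subtracted fluorescence 15 s after thallium addition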
GluA2 TARP mod – GluA2-stargazin AMPA receptor complex modulation; HEK293 GluA2+stargazin, membrane potential dye (FDSS), glutamate EC50; hits were called plate by plate, in both directions; calls only at 30 µM; AID 1259245; O88602+P19491; 40,000 compounds, 3.5% hits;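 active = any of four per-well response measures lying three or more SD from its plate-wide compound average, in either direction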
Of the large screens only hits and unclear results are named; the others gave an inactive call.

COc1ccccc1/C=C1\Oc2cc(OC(=O)N(C)C)ccc2C1=O	none (no result: GIRK2 act)
COC(=O)C1C(=O)NCC1C(C)C (configuration not stated)	none
CCS(=O)(=O)c1ccc(CC(=O)Nc2ccc(Cl)cc2C(=O)c2ccccc2)cc1	none (no result: GIRK2 act)
O=C(NCC1CCN(C(=O)Oc2ccccc2)CC1)NC(c1ccccc1)c1ccccc1	none
Cc1ccc(NC(=O)NCC2CCN(C(=O)Oc3ccccc3)CC2)cc1C	GluA2 TARP mod active
CS(=O)(=O)c1ccc(CC(=O)Nc2ccc(Cl)cc2C(=O)c2ccccc2Cl)cc1	GluA2 TARP mod active (no result: GIRK2 act)

High-throughput results (PubChem BioAssay)
